The results in this text go back to PubChem BioAssay (NCATS).

Inconclusive results are not listed. The source made the active and inactive calls. Unless noted, the call rests on the fitted dose curve.

A short description of assay [1]: Confirmation and Secondary Assay for Modulators of Hemoglobin Beta Chain Splicing at IVS2 654 locus (AID 910; active means well fitted curve in the direction sought with a large enough effect; an effect the other way counts as inactive or inconclusive;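 further: HeLa cells stably carrying EGFP split by mutant beta-globin IVS2-654 intron; per-well total GFP intensity by laser scanning cytometry after 2-day treatment; % of control where 0% means no effect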). Summed up: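 Readout: per-well total peak green fluorescence (488 nm ex, 500–520 nm em) from objects 5–250 µm, reflecting correct splicing of an EGFP-654 reporter. Compounds were applied for 2 days at 37 °C to overnight-plated HeLa EGFP-654 cells; controls were DMSO and 500 nM IVS2-654 PNA.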

Assay [2] in a line: Confirmation and Secondary Assay for Modulators of Hemoglobin Beta Chain Splicing at IVS2 705 locus (AID 930; active means well fitted curve in the direction sought with a large enough effect; an effect the other way counts as inactive or inconclusive;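 further: HeLa cells stably expressing the EGFP-705 splicing reporter; GFP fluorescence per well restored by corrected splicing of the IVS2-705 intron in EGFP; % of control where 0% means no effect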). Summed up:
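Fluorescence gain (488 nm laser, 500-520 nm PMT) reflects restored correct splicing of a mutant IVS2-705 intron inside EGFP in stably transfected HeLa cells after 2-day compound treatment.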

Assay [3] can be described thus: qHTS Assay for Lipid Storage Modulators (AID 1519). On activity change, negative = inhibition: on the % scale 0 is the no-effect control and ±100 the full control effect. Particulars: Drosophila S3 cells, BODIPY lipid droplet/cell ratio, laser cytometry, cells loaded with oleic acid; for activity change, negative = inhibition: at 57.5 µM (top of the series). Summed up:
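Cells seeded at 5,000 per well were treated with compounds over a concentration series and loaded with oleic acid (400 uM, as added). Lipid droplet fluorescence (488 nm excitation, 500-530 nm channel) was read by laser-scanning cytometry and normalized to 20 uM Triacsin C.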
For orientation: In qHTS, concentration-response curves come from the screen itself.

Assay [4] has as its target Cytochrome P450 2C9 (Homo sapiens) (UniProt P11712). The assay is described as follows: Cytochrome P450 family 2 subfamily C member 9 (CYP2C9) small molecule antagonists: luciferase biochemical (cell-free) qHTS assay (AID 1645842; active means well fitted curve in the direction sought with a large enough effect in the repeat runs; an effect the other way counts as inactive or inconclusive; further: nearly all actives have a fitted effect of over 55% in size; further: potency means the concentration at half of the fitted maximal effect; on activity change, negative = inhibition: on the % scale 0 is the no-effect control and ±100 the full control effect). An outline of the steps: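 P450-Glo CYP2C9 system: proluciferin substrate with enzyme in mix containing 0.4% BSA, 10 min at room temperature, then NADPH regeneration solution added and incubated 1 h at 37C. Detection reagent stopped reaction; luminescence read after 20 min as RLU.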

In assay [5] the target is Cytochrome P450 2D6 (Homo sapiens) (UniProt P10635). The assay is described as follows: Cytochrome P450 family 2 subfamily D member 6 (CYP2D6) small molecule antagonists: luciferase biochemical (cell-free) qHTS assay (AID 1645840; active means well fitted curve in the direction sought with a large enough effect in the repeat runs; an effect the other way counts as inactive or inconclusive; further: on the % scale 0 is the no-effect control and ±100 the full control effect; nearly all actives have a fitted effect of over 55% in size). Summed up: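 P450-Glo CYP2D6 system: proluciferin substrate converted by enzyme to luciferin, read by luminescence proportional to activity. Enzyme-substrate mix with compound 10 min at room temperature, then NADPH regeneration 1 h before detection reagent.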

A short description of assay [6]: Confirmatory qHTS to identify inhibitors of SARS-CoV-2 cell entry (AID 1645844). Further: nearly all actives have a fitted effect of over 45% in size. Further: potency means the concentration at half of the fitted maximal effect. Summed up: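 Luminescence entry read-out after 48 h: spike-pseudotyped MLV particles (Wuhan-Hu-1, 19-aa C-terminal truncation) added to compound-pretreated (1 h) HEK293-ACE2 cells; Data were normalised to bald PP and spike PP wells.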
The nature of assay [7]: Primary qHTS to identify inhibitors of SARS-CoV-2 cell entry (AID 1645846). Further: nearly all actives have a fitted effect of over 45% in size. Further: potency means the concentration at half of the fitted maximal effect. Particulars: SARS-CoV-2 pseudovirus cell entry assay, luminescence; activity change, negative = inhibition: at 57.1 µM (top of the series) unless noted. Summed up: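 Luminescence readout (Bright-Glo luciferase) 48 h after pseudoparticle addition. HEK293-ACE2 cells, 1500/well; compound pre-incubation 1 h; Normalized to spike PP and bald PP.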

Assay [8] can be described thus: VSVG counterscreen qHTS to identify inhibitors of SARS-CoV-2 cell entry (AID 1645847). Further: nearly all actives have a fitted effect of over 65% in size. Further: potency means the concentration at half of the fitted maximal effect. On activity change, negative = inhibition: on the % scale 0 is the no-effect control and ±100 the full control effect. Summed up:
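HEK293-ACE2 cells (Expi293F stably expressing human ACE2) were pretreated with compound for 1 h at 37 °C, then infected with MLV-based VSV-G pseudotyped particles for 48 h. Luciferase luminescence was normalized to VSV-G PP and bald PP wells.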
In general terms: A counterscreen serves to expose hits that act by an unwanted route or on another target.

A short description of assay [9]: Cytotoxicity counterscreen for inhibitors of SARS-CoV-2 cell entry (AID 1645845). Further: nearly all actives have a fitted effect of over 50% in size. Particulars: outcome: dose series up to 57.1 µM unless noted. Summed up: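 ATP-content luminescence (ATPLite 1step, 15 min RT) read after 48 h compound exposure of Expi293F cells stably expressing human ACE2; normalized to cells-only wells and media-only wells.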
The mark [10] stands for this setting: measured here: cell count channel max response.
The mark [11] stands for this setting: measured here: lipid channel max response.

Cytochrome P450 2D6 (Homo sapiens), sequence (P10635 whole entry, looked up): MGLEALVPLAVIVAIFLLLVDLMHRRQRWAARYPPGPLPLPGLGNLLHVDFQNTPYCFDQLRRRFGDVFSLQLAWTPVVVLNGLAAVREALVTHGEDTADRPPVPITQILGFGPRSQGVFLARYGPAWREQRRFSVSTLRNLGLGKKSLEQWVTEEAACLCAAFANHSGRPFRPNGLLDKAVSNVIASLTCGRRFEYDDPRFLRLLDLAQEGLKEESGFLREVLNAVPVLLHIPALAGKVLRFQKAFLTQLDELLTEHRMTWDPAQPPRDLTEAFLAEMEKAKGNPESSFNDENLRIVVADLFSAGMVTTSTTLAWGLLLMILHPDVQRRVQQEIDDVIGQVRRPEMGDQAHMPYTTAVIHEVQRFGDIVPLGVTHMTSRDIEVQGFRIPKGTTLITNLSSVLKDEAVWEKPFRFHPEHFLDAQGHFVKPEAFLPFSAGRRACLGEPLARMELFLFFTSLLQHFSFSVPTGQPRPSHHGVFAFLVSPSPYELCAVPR
Cytochrome P450 2C9 (Homo sapiens), sequence (P11712 whole entry, looked up): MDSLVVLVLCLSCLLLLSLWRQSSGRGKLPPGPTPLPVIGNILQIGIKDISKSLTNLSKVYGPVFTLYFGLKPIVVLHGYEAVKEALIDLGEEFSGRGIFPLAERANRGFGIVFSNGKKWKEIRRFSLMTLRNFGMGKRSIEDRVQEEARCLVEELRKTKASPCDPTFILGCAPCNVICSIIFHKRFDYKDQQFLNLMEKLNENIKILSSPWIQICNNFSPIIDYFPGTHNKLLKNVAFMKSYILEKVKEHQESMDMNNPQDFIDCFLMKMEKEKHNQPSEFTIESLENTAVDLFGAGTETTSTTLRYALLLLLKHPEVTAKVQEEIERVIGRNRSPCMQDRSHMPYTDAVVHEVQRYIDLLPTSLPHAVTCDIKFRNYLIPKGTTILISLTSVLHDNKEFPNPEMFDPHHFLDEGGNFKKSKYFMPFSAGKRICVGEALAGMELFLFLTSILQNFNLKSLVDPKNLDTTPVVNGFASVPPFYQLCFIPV

On to `CC1C(=O)OC2O[C@]3(C)CC[C@H]4C(C)CCC1[C@]24OO3` (stereo partly specified), for which the Potency entry in assay [1] and in assay [2] was “inactive” each time. Further, in assay [3], the activity change, negative = inhibition is 8.3% (inactive). Further, the max response in assay [3] (setting [10]) was determined as 8.98%; in assay [3] (setting [11]) it was 23.7%.
As for `CC(C)(N)Cc1ccccc1`, the Potency entry in [4] is “inactive”.
Consider `CC1/C=C/C=C/CC/C=C/C=C/C=C/C=C/C(OC2OC(C)C(O)C(N)C2O)CC2O[C@](O)(CC(O)C(O)CCC(O)CC(O)CC(O)CC(=O)OC(C)C(C)C1O)CC(O)C2C(=O)O` (stereo partly specified), for which the Potency entry in assay [1] and in [2] was “inactive” each time. The activity change, negative = inhibition in [3] was 9.08% (inactive). In addition, the max response turned out to be 17% in [3] (setting [10]) and 32% in [3] (setting [11]).
As for `CN(C)[C@@H]1C(=O)C(C(N)=O)C(=O)[C@@]2(O)C(=O)C3C(=O)c4c(O)ccc(Cl)c4[C@@](C)(O)C3C[C@@H]12` (stereo partly specified), the Potency result in assay [5] and in assay [4] was “inactive” throughout.
Turning to `CCOC(=O)/C=C/[C@H](C[C@@H]1CCNC1=O)NC(=O)[C@@H](CC(=O)[C@@H](NC(=O)c1cc(C)on1)C(C)C)Cc1ccc(F)cc1`, the Potency entry in [5] is “inactive”. In assay [4], the Potency was 4770 nM (active).
Take `Cc1ccccc1[C@@H](C(=O)NC1CCCCC1)N(C(=O)Cn1ccnc1C)c1cccc(F)c1`: the Potency result in assay [4] was “inactive”.
In the case of `CCN(CC)N(O)N=O`, the Potency entry in assay [5] and in assay [4] was “inactive” each time.
As to `CC[C@]12C=CCN3CC[C@@]4(c5cc([C@@]6(C(=O)OC)C[C@H]7C[C@@H](C(C)(F)F)CN(Cc8c6[nH]c6ccccc86)C7)c(OC)cc5N(C)[C@H]4[C@@](O)(C(=O)OC)[C@@H]1OC(C)=O)[C@@H]32`, the results for the Potency in [6] and in [8] were 359 nM (active) and 127 nM (active), respectively. The activity change, negative = inhibition in assay [7] is -76.7% [at 19 µM].
On to `COc1cc(OC)c(/C=C/S(=O)(=O)Cc2ccc(OC)c(OP(=O)(O)O)c2)c(OC)c1`, for which the figures for the Potency in assay [6] and in [8] were 17.5 nM (active) and 39.3 nM (active), respectively. Further, the Potency entry in assay [9] is “inactive”. In addition, in assay [7], the activity change, negative = inhibition was -77.7%.
Take `C=C1C[C@H]2C=Nc3cc(OCCCOc4cc5c(cc4OC)C(=O)N4CC(=C)C[C@H]4C=N5)c(OC)cc3C(=O)N2C1`: the Potency is 1.5 nM (active) in assay [6] and 1.4 nM (active) in [8]. The Potency result in assay [9] was “inactive”. For the same compound, the activity change, negative = inhibition in assay [7] was -62%.
On to `CC(C)n1c(=O)cc(N[C@@H](C)c2ccccc2)[nH]c1=O`, for which the Potency entry in assay [6], in assay [9] and in [8] was “inactive” each time. In addition, the activity change, negative = inhibition in [7] was -96.7%.
As for `CC#CC(=O)N1CC[C@@H](n2c(=O)n(-c3ccc(Oc4ccccc4)cc3)c3c(N)ncnc32)C1`, in assay [6], the Potency is 21500 nM (active). Further, the activity change, negative = inhibition in assay [7] was -99%.
Consider `O=C(Nc1cc(Oc2cc(F)c(NC(=O)C3(C(=O)Nc4ccc(F)cc4)CC3)cc2F)ccn1)C1CC1`, for which the Potency in assay [6] is 21500 nM (active); in [8] it was 15200 nM (active). Moreover, in assay [9], the Potency result was “inactive”. In addition, the activity change, negative = inhibition in assay [7] is -38.1%.
As for `C=CC(=O)N[C@H]1CN(c2nc(Nc3cn(C)nc3OC)c3ncn(C)c3n2)C[C@@H]1F`, the Potency entry in assay [6], in assay [9] and in assay [8] was “inactive” in each case.
In the case of `Cc1cnc(Nc2ccc(F)cc2Cl)nc1-c1c[nH]c(C(=O)NC(CO)c2cccc(Cl)c2)c1` (stereo unspecified), the Potency in assay [6] is 3830 nM (active); in assay [7], 8910 nM (active); in assay [8], 1920 nM (active). Also, the Potency result in assay [9] was “inactive”.
As for `CC/C(=C(/c1ccc(O)cc1)c1ccc(OCCNC)cc1)c1ccccc1`, the Potency in assay [6] is 17100 nM (active); in assay [8], 24100 nM (active). For the same compound, the Potency entry in assay [9] was “inactive”. Also, in assay [7], the activity change, negative = inhibition is -36.5%.
`Cc1cc(/C=c2/sc3nc4ccccc4n3c2=O)c(C)n1-c1ccccc1`: the values for the Potency in assay [6] and in assay [8] were 34.1 nM (active) and 68.1 nM (active), respectively. Also, the Potency result in assay [9] is “inactive”. Moreover, the activity change, negative = inhibition in assay [7] is -93.9%.
For the compound `C=CC(=O)N1CCC(Oc2cc3c(Nc4ccc(Cl)c(Cl)c4F)ncnc3cc2OC)CC1`, the Potency in [6] was 1360 nM (active); in assay [8], 961 nM (active). Also, in assay [9], the Potency result was “inactive”.
`Cc1c(-c2ccc(-c3ccccc3F)cc2)nc2ccc(F)cc2c1C(=O)O`: the Potency was 108 nM (active) in [6] and 136 nM (active) in assay [8]. Also, the Potency result in assay [9] is “inactive”. For the same compound, in [7], the activity change, negative = inhibition was -89.2%.
